# Compound activity: PubChem, Sanford-Burnham Center for Chemical Genomics
# Sampled rows, rich in hits. Any-hit rate of the full collection: about 6.3%.
# MPTP block: mitochondrial permeability transition pore inhibitors, primary screen, biochemical, isolated mouse mitochondria, absorbance; AID 602449, 2012; Ca2+ swelling absorbance, 30 min; actives 1.4% (n = 360,000); inhibition, % at 10 µM;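 active means inhibition of 50% or more, scaled per plate between neutral and stimulator controls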
# Mdm2 MdmX PPI: inhibitors of human Mdm2-MdmX association, primary screen, cell-based, luminescence, split luciferase, SaOS-2, uHTS. SaOS-2 split-luciferase Mdm2/MdmX complementation. actives 3% (n = 330,000). inhibition, % at 8 µM;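 active means inhibition of at least 50% at 8 µM in the primary screen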
# Target sequence (O15151 whole entry, looked up): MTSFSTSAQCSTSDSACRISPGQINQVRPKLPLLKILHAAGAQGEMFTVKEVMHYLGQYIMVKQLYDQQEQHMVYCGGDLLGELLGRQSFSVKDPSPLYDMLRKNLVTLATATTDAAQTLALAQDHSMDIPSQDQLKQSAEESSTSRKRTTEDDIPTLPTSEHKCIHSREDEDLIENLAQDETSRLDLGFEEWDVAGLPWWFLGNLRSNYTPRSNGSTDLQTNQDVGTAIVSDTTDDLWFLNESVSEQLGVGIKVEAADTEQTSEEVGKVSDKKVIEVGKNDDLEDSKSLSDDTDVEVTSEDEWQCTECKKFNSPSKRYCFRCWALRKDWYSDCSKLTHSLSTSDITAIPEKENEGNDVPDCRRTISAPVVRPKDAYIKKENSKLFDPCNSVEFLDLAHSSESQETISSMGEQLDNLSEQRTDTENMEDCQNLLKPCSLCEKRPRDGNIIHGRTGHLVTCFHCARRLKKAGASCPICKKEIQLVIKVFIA
# Target sequence (Q00987 whole entry, looked up): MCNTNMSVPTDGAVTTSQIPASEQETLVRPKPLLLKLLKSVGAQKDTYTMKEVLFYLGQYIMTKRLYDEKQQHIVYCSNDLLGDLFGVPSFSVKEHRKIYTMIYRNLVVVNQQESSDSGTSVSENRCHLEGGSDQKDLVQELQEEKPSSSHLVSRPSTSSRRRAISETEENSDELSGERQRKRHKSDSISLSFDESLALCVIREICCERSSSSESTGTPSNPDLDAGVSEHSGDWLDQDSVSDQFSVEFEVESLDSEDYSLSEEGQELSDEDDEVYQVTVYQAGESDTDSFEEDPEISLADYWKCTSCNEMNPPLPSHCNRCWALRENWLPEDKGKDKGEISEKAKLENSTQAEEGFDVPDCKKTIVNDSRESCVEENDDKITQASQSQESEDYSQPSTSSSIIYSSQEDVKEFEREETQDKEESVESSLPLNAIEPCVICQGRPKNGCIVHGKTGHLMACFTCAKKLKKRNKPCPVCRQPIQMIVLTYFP
# tim10-1 inh: growth inhibitors of tim10-1 mutant yeast, primary screen, luminescence, uHTS; S. cerevisiae tim10-1 ts strain growth, BacTiter-Glo, 24 h; inhibition, % at 20 µM; actives 2.2% (n = 330,000);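 active means inhibition of at least 40%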;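 further: mutant grown at 25 °C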
# TIM10 inh: growth inhibitors of isogenic TIM10 control yeast, primary screen, counter-screen for tim10-1 yeast inhibitor project, luminescence, uHTS; S. cerevisiae TIM10 strain growth, BacTiter-Glo luminescence, 24 h; inhibition, % at 10 µM; actives 1.4% (n = 330,000);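 active means inhibition of 40% or more at the single tested concentration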;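 further: wild-type TIM10 isogenic control strain grown at permissive 25 °C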
# tim23-1 inh: growth inhibitors of tim23-1 mutant yeast, primary screen, luminescence, uHTS. S. cerevisiae tim23-1 growth, BacTiter-Glo luminescence, 24 h. inhibition, % at 20 µM. actives 1.3% (n = 330,000);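 active means growth inhibition of the mutant yeast at or above 50%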;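 further: temperature-sensitive mutant grown at 25 °C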
# tim10-1 confirm: growth inhibitors of tim10-1 mutant yeast, confirmation, single concentration, luminescence, S. cerevisiae | shares compounds with tim10-1 inh | S. cerevisiae tim10-1 ts strain growth, BacTiter-Glo, 24 h | inhibition, % at 20 µM | actives 56% (n = 7,400);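 active means inhibition of yeast growth at or above a set limit in either of two repeat tests at 20 µM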;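 further: tim10-1 mutant grown at permissive 25 °C to find synthetic lethal compounds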
# A number is an active result; . = inactive; / = no result shown.
SMILES,MPTP block,Mdm2 MdmX PPI,tim10-1 inh,TIM10 inh,tim23-1 inh,tim10-1 confirm
CCc1nn(-c2ccccc2)c(=S)c2ccccc12,.,.,45.7,.,.,51.7
O=C(NC(c1ccc(-c2ccccc2)cc1)c1cnccn1)C1CCN(CCCOc2ccccc2)CC1 (stereo unspecified),.,/,/,/,/,/
COc1ccc(S(=O)(=O)NN(C)c2ncc(C(F)(F)F)cc2Cl)cc1,.,.,40,.,.,.
CCOC(=O)N1CCN(C(=O)c2cccc(N3C(=O)NC4CC3(C)Oc3ccc(Cl)cc34)c2)CC1 (stereo unspecified),.,.,44.6,.,.,.
CCOc1ccc(-n2c(CCc3ccccc3)n[nH]c2=S)cc1,.,.,41,.,.,.
CNc1ccc(-c2ccccc2OC)cn1,.,/,/,/,/,/
COc1cc(OC)cc(C(=O)NCCOC23CC4CC(CC(C4)C2)C3)c1,.,.,45,.,.,.
Cc1cc2nc(C(C)(C)C)c(Cc3cccc(F)c3)n2c(C)c1Br,.,/,/,/,/,/
Cc1cccc(C)c1N1C(=O)c2ccccc2NC(=O)C1C(=O)NCc1ccco1 (stereo unspecified),.,/,/,/,/,/
COc1ccc(C(=O)CC(C(=O)O)c2ccc3c(c2)OCO3)cc1OC (stereo unspecified),.,/,/,/,/,/
O=C(Nc1ccc2c(c1)OCCO2)c1ccc(Br)cc1,.,.,.,.,.,/
C=C(C)CSc1nncn1/N=C/c1ccc(OC)cc1,.,.,42.8,.,.,32.4
CCOc1cc(/C=N/Nc2nc3ccccc3[nH]2)cc(Br)c1OCC(=O)N(C)C,.,.,.,.,.,/
CC1(C(=O)Nc2nccs2)CCN1C(=O)CC(c1ccccc1)c1ccccc1 (stereo unspecified),.,/,/,/,/,/
O=c1c2ccccc2nc(/C=C/c2c[nH]c3ccccc23)n1-c1ccc([N+](=O)[O-])cc1,.,.,.,.,.,/
CCCSc1nnc(CSc2nc3ccccc3s2)n1-c1ccccc1,.,.,43.6,.,.,33.2
O=C(CN1CCC(n2nnc3cc(C(F)(F)F)ccc32)CC1)N1CCc2ccccc21,.,.,46,.,.,36
CC12CCC(C(=O)N3CCN(C(c4ccccc4)c4ccccc4)CC3)(OC1=O)C2(C)C (stereo unspecified),.,.,41.3,.,.,.
COc1cnc(-c2ccccn2)nc1Sc1ccccc1,.,.,41.3,.,.,42.7
CN(C)CCNC(=O)c1ccc2c(=O)n(Cc3ccc(Cl)cc3)c(=S)[nH]c2c1,.,.,45.1,.,.,.
O=C(NCCc1c[nH]c2ccccc12)OC1CC2CC1[C@H]1CCCCN1C2=O (stereo partly specified),.,/,/,/,/,/
CCc1ccc(/C=C2\Oc3cc(OC(=O)N4CCOCC4)ccc3C2=O)cc1,.,.,50.5,.,.,.
COc1cnc(-c2ccccn2)nc1Oc1cccc(C(F)(F)F)c1,.,.,44.1,.,.,.
COc1ccc(C(=O)NCCc2nc3cc([N+](=O)[O-])ccc3n2C)cc1,.,.,54.6,.,.,38.0
CC(C)(C)OC(=O)N[C@@H](Cc1ccccc1)c1nnc(S(=O)(=O)Cc2cccc(F)c2)o1,/,.,59.2,.,.,50.5
SMILES,MPTP block,Mdm2 MdmX PPI,tim10-1 inh,TIM10 inh,tim23-1 inh,tim10-1 confirm
CN1OC[C@@H]2CN3C(=O)N(c4ccccc4)c4ccccc4[C@@H]3C[C@@H]21,.,/,/,/,/,/
Cc1cccc(NC2=C(NCCO)C(=O)c3ccccc3C2=O)c1,.,.,41.5,.,.,32.2
O=C(CSCc1ccccc1Cl)NNC(=S)Nc1ccccc1,.,.,49,.,.,43
Cc1ccc(OCC(=O)O/N=C(\N)Cc2cccs2)cc1C,.,.,43.8,.,.,.
Cn1ncc(Br)c1C(=O)N/N=C/c1ccc(OS(=O)(=O)c2ccccc2)cc1,.,.,45.3,.,.,.
Cc1ccccc1C(=O)O/N=C(\N)c1ccc([N+](=O)[O-])cc1,.,.,53,.,.,62
Cc1nn(Cc2c(F)c(F)c(F)c(F)c2F)c(C)c1NC(=O)c1ccc(COc2ccccc2Cl)o1,.,.,46.4,.,.,31.6
Nc1nnc(SCC(=O)c2ccccc2)s1,.,.,.,.,.,/
CCC(C)CN1C(=O)CN(S(C)(=O)=O)CC1(C)C(=O)Nc1c(C)cccc1C (stereo unspecified),.,/,/,/,/,/
C#CCOCCOCCOCCNc1nc(N2CCN(C(=O)CCCCCCCCCCNC(=O)Cn3cc(CCCCCN)nn3)CC2)nc(N2CCN(C(=O)CCCCCCCCCCNC(=O)[C@@H]([C@H](C)O)n3cc(C)nn3)CC2)n1,.,.,.,.,.,/
Cn1c(=O)n(C)c2cc(N3CCCCC3)c(NC(=O)c3cccc(Cl)c3)cc21,.,.,42.0,.,.,.
CCOc1ccccc1C(=O)Nc1ccc2nc3n(c(=O)c2c1)CCCCC3,.,.,54.8,.,.,.
COc1ccc2c(c1)C(=O)N(c1ccccc1C)C(=O)C2(C)C,.,.,47,.,.,.
CCCNC(=O)C1(C)CCCN(C(=O)COCc2ccccc2)C1 (stereo unspecified),.,/,/,/,/,/
CCN(CC)S(=O)(=O)c1cccc(C(=O)NC2CCCCC2)c1,.,.,.,.,.,/
Fc1ccc(-c2ccc3c(c2)C2CC3CCN2)cc1 (stereo unspecified),.,/,/,/,/,/
CCC(=O)Nc1ccc2c(c1)OC[C@@H](C)N(Cc1cccc(F)c1)C[C@@H](C)[C@@H](OC)CN(C)C2=O,.,/,/,/,/,/
CN(Cc1ccccc1)C(=O)c1ccc(NC(=O)Cc2ccc(NC(=O)C3CCCN(S(=O)(=O)c4cccc([N+](=O)[O-])c4)C3)cc2)cc1 (stereo unspecified),.,/,/,/,/,/
CCOC(=O)C1=C(N)Oc2ccc3ccccc3c2C1c1ccc(O)c(OC)c1 (stereo unspecified),.,.,40.1,.,.,.
O=C(CCl)NC1(C(=O)O)CCCC1,.,/,/,/,/,/
COC(=O)c1cn(-c2ccccc2)nc1-c1ccc(OC)c(OC)c1,.,.,41.6,.,.,.
CC(C)=NNc1cnnc2ccc([N+](=O)[O-])cc12,.,/,/,/,/,/
COc1ccc(N2CC(C(=O)N/N=C/c3ccc([N+](=O)[O-])cc3)CC2=O)cc1 (stereo unspecified),.,.,.,.,.,/
Cc1cccc(OCC(=O)NNc2c3ccccc3nc3ccccc23)c1,.,.,.,.,.,/
CC(C)c1ccc(-n2c(-c3ccccc3)c[n+]3c2CCc2ccccc2-3)cc1,.,/,/,/,/,/
CC(NC(=O)Cc1cccs1)C(c1cccs1)N1CCN(c2ccccc2F)CC1 (stereo unspecified),.,.,45.6,.,.,37.4
COc1ccc(C(=S)NCS(=O)(=O)c2ccc(C)cc2)cc1,.,.,40,.,.,.
O=C(NC(=S)NNC(=O)[C@H]1C[C@@H]1c1ccccc1)c1ccc(F)cc1,.,.,.,.,.,/
Cc1nc2ccccc2c2oc(C(=O)NCC3COc4ccccc4O3)cc12 (stereo unspecified),.,.,41,.,.,.
